Screening results as filed in PubChem BioAssay.
In the library only some 4.1% were active in any assay of this set; here they are far more common.
Vc quorum ag: quorum light induction in luxS cqsA deficient V. cholerae | 350,000 compounds, 0.16% hits | V. cholerae BH1578 lux reporter, luminescence, 6 h | AID 588436 | activation, % at 18.7 µM; in the data active = activation mostly above about 9.7%, no sharp cut-off
Rv3671c protease: Rv3671c (M. tuberculosis) protease inhibition | P9WHR9 | inhibition, % at 5.96 µM | 320,000 compounds, 0.048% hits; in the data active = inhibition above about 38%;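 note: extracellular domain of Rv3671c used as enzyme; 0% = enzyme with DMSO and 100% = no enzyme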
GDH-TPI counter: inhibits GDH-TPI coupling enzymes, artifact for Mtb FBA screen | GDH-TPI coupled enzyme counterscreen, NADH absorbance | inhibition, % at 4.8 µM | 360,000 compounds, 1.2% hits; in the data active = inhibition above about 30%;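 note: 0% = DMSO wells and 100% = wells lacking the enzyme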
Mtb UGM inh: blocks M. tuberculosis UGM enzyme; P9WIQ1; purified UGM, fluorescence polarization probe displacement; inhibition, % at 10 µM; 320,000 compounds, 0.06% hits; AID 504406; in the data active = inhibition above about 10%, passing the limit was not always enough
RecA intein inh: blocks M. tuberculosis RecA intein splicing. cell-free RecA intein splicing, fluorescence. inhibition, % (no concentration beside the values). 290,000 compounds, 0.75% hits. AID 2221; in the data active = inhibition above about 30%;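 note: 0% = vehicle wells and 100% = reference inhibitor control wells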
Target sequence (P9WHJ3 whole entry, looked up): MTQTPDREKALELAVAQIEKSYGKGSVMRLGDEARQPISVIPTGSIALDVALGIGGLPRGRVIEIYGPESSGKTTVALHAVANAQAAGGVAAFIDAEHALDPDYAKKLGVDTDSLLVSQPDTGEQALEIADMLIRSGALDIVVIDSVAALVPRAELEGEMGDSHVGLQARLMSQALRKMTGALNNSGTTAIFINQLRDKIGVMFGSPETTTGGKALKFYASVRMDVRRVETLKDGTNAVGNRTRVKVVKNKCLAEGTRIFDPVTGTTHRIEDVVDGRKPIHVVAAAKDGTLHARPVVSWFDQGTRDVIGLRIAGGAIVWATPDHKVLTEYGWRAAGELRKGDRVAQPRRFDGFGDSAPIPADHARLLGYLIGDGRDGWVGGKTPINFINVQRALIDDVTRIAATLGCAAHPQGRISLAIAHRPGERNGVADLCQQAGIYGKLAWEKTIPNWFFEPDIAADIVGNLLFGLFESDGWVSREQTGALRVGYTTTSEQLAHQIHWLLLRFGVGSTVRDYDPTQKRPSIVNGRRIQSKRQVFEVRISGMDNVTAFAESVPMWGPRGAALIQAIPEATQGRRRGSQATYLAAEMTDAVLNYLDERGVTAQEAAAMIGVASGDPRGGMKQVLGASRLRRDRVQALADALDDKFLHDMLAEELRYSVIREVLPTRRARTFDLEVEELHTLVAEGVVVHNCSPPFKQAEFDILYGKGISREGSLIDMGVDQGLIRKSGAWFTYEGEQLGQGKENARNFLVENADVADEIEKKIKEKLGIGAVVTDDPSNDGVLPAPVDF
FBA Mtb inh: inhibits M. tuberculosis FBA enzyme. 360,000 compounds, 2.3% hits. inhibition, % at 1 µM. P9WQA3. purified M. tuberculosis FBA, fluorescence read-out; in the data active = inhibition above about 27%;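 note: 0% = vehicle and 100% = reference inhibitor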
* hit, by the source's call; i = inactive; · = not tested or not shown; + = active, no number.

SMILES | Vc quorum ag | Rv3671c protease | GDH-TPI counter | Mtb UGM inh | RecA intein inh | FBA Mtb inh
CC(=O)c1ccc(NC(=S)NNC(=O)c2ccncc2)cc1 | -0.2 | -8.4 | 31.6* | -1.4 | 0.9 | 0.6
Cc1cc(C)c(S(=O)(=O)ON2C(=O)c3ccccc3C2=O)cc1C | 0.1 | -2.8 | 8.4 | 3.0 | 59.7* | 37.5*
Cc1coc2c(C)c3oc(=O)c(CCC(=O)NCCCN4CCCC4=O)c(C)c3cc12 | -0.4 | 6.1 | 6.2 | -1.5 | · | 9.5
COc1ccc(Oc2nc3c(C)cccn3c(=O)c2/C=C(\C#N)C(N)=O)cc1 | -0.3 | -12.0 | 5.6 | 4.0 | -2.4 | 6.3
COc1ccc(CCNC(=O)c2cnc3scc(C)n3c2=O)cc1OC | -0.1 | 3.9 | 32.9* | 4.5 | 0.0 | 4.6
O=C1NC(=S)N/C1=C\c1cccc([N+](=O)[O-])c1 | -2.0 | -1.3 | 33.5* | -1.2 | 0.4 | 0.1
CCc1ccc(NC(=O)C(=O)c2cn(CC(=O)N3CCCCC3)c3ccccc23)cc1 | -0.2 | -53.3 | 37.0* | 0.4 | -0.9 | -3.0
COc1cccc(/C=N/NC(=O)N/N=C/c2cccc(OC)c2O)c1O | -1.2 | 6.4 | 20.4 | -2.5 | · | 0.9
CC(C)[C@H](NC(=O)c1ccc(C(C)(C)C)cc1)C(=O)N1CCN(Cc2ccc3c(c2)OCO3)CC1 | -0.4 | -1.0 | 11.6 | -1.1 | · | 2.7
COc1ccc(C(CNC(=O)CN2C(=O)NC(C)(c3ccc4ccccc4c3)C2=O)N2CCCC2)cc1 (configuration not stated) | -2.7 | · | 2.1 | · | · | 3.4
Cc1cccc2c1N(C)C(=O)C2=O | -0.2 | 3.2 | 3.8 | -1.4 | -5.6 | -0.6
CN(C)c1ccc(/C=N/n2c(C3CCCCC3)n[nH]c2=S)cc1 | -0.9 | 6.2 | 35.7* | 2.0 | -0.1 | 0.8
CCOC(=O)c1ccc(-c2ccc(/C=N/NC(=O)CN(c3ccccc3Br)S(C)(=O)=O)o2)cc1 | -0.1 | 0.6 | 32.5* | -1.3 | -2.4 | 5.6
C=CCN1C(=O)C(CC(=O)O)SC1=Nc1ccc(N=Nc2ccccc2)cc1 (configuration not stated) | -0.2 | 9.6 | 63.3* | -1.3 | 4.6 | -1.3
CC1CC(NC(=O)c2cnc3n(c2=O)CCS3)CC(C)(C)C1 (configuration not stated) | 0.0 | -0.1 | 8.0 | -1.0 | 0.6 | -0.3
CCOC(=O)c1c(NC(=O)c2ccc(N3C(=O)[C@@H]4[C@H](C3=O)[C@H]3C=C[C@@H]4C3)cc2)sc2c1CC(C)CC2 (some centres not stated) | -0.3 | 11.6 | 1.2 | 0.1 | -6.1 | 137.5*
C=CCn1c(=NC(=O)c2cccc(N3C(=O)CCC3=O)c2)sc2cccc(OC)c21 | -0.3 | -10.6 | 41.6* | -1.0 | -0.8 | 3.1
O=C(C=Cc1ccccc1)c1c[nH]c2ccccc2c1=O | -5.6 | · | 37.7* | · | · | -1.8
Cc1ccc(S(=O)(=O)N(Cc2cccc(Cl)c2)C(=O)N2CCN(C)CC2)cc1 | -6.2 | -6.1 | 9.1 | 4.3 | -0.5 | 6.7
O=C(N/N=C/c1ccc(Br)s1)c1c[nH]c2ccccc12 | i | -10.5 | 39.7* | 1.8 | 1.1 | 0.3
CCOC(=O)NC(=O)c1cn(N(C)c2ncc(C(F)(F)F)cc2Cl)c(=O)[nH]c1=O | -0.6 | 5.7 | -0.3 | -0.9 | -3.5 | 1.2
CC(OC(=O)Cc1ccc(F)cc1)C(=O)NCc1ccc2c(c1)OCO2 (configuration not stated) | i | 3.6 | 4.2 | 0.5 | 1.6 | -0.4
CN(Cc1cc(Cl)cc(Cl)c1)[C@H]1C[C@H]2c3[nH]c4ccccc4c3CCN2C(=O)[C@H]1CO | -0.4 | · | -13.2 | · | · | -0.4
CCOC(=O)c1cc2c(=O)n3cccc(C)c3nc2n(CCOC)c1=NC(C)=O | 1.2 | 13.5 | 1.5 | -2.4 | · | +
Cc1nc(-c2cnn(-c3ccccc3)c2)c2cc(C)oc2n1 | i | -11.0 | 9.5 | 0.0 | 3.5 | 118.7*
SMILES | Vc quorum ag | Rv3671c protease | GDH-TPI counter | Mtb UGM inh | RecA intein inh | FBA Mtb inh
COc1cccc(/C=N/Nc2ccnc(=O)[nH]2)c1O | 1.2 | -1.9 | 35.7* | -0.7 | -2.4 | -1.7
COc1ccc(-c2[nH]nc3c2C(c2ccsc2)C(C#N)=C(N)O3)cc1 (configuration not stated) | i | -2.5 | 14.7 | 2.3 | 70.9* | 1.1
COCCN(C(=O)COC(=O)/C=C/c1ccc(Cl)c(Cl)c1)c1c(N)n(Cc2ccccc2)c(=O)[nH]c1=O | 1.0 | · | 2.2 | · | · | -1.3
C=COC(=O)c1sc2nc(C)cc(C)c2c1N | 0.0 | 4.1 | 1.1 | 3.7 | -20.2 | 134.2*
CCCc1[nH]nc2c1C(c1ccccc1OCC)C(C#N)=C(N)O2 (configuration not stated) | i | -8.4 | 0.6 | 2.6 | 67.0* | -3.2
O=C(O)c1ccccc1C1=Nc2ccc(O)cc2Oc2cc(O)ccc21 | 1.4 | 20.0 | 10.2 | 14.3* | -1.0 | -2.6
COc1ccc(-c2c(C)c3ccc(O)cc3oc2=O)cc1 | -2.6 | 2.2 | 22.6 | 0.2 | -51.1 | +
CCOC(=O)/C(C#N)=C1/C=CN(c2ccccc2)C=N1 | i | -1.5 | 38.3* | 0.2 | 1.2 | 0.0
CCNC(=S)N/N=C/c1ccc(OCCOc2ccccc2C)cc1 | -0.4 | 5.3 | 14.9 | -2.2 | 1.0 | -1.0
CCOc1ccc(-n2ccc(=O)c(C(=O)Nc3ccc(S(=O)(=O)Nc4nccs4)cc3)n2)cc1 | i | -12.8 | 33.0* | 2.5 | 2.7 | 2.2
CCOc1ncccc1C(=O)N(CCC(C)C)c1c(N)n(Cc2ccccc2)c(=O)[nH]c1=O | i | 2.1 | 11.1 | 2.7 | · | 4.9
CCN(C(=O)CN1C(=O)S/C(=C\c2ccc(Cl)cc2)C1=O)C1CCS(=O)(=O)C1 (configuration not stated) | -0.4 | -4.5 | 33.9* | 1.9 | -1.2 | -0.4
CCOc1ccc2c(c1)c(N=NC(N)=S)c(O)n2C | i | -7.1 | 31.2* | 2.5 | -3.0 | -1.0
c1ccc2c(N3CCOCC3)nc(-c3ccncc3)nc2c1 | -0.6 | 1.0 | 32.9* | -0.6 | 2.1 | -1.0
COc1ccccc1NC(=O)CCc1nc2sc3c(c2c(=O)[nH]1)CCCC3 | -17.1 | -14.1 | 1.0 | -0.3 | -0.1 | -4.1
Cc1cc(=O)oc2cc(OC(=O)CCCCCN3C(=O)c4ccccc4C3=O)ccc12 | i | -5.6 | 9.6 | 3.8 | 0.3 | 152.9*
O=[N+]([O-])c1ccc(Nc2nc(Cl)nc(NCCO)n2)cc1 | i | -7.5 | 23.2 | -0.4 | 0.1 | 6.5
CCN(CC)c1ccc(N=Cc2ccc(N(CC)CC)cc2O)cc1 | i | -19.4 | 14.1 | 0.9 | -2.0 | -5.0
CNc1ncc(C(=O)c2ccc(Cl)cc2)s1 | -0.4 | -2.5 | 46.8* | 0.5 | 0.7 | -1.8
CC(=O)N1CCN(c2ccc(NC(=O)c3ccc(F)cc3)cc2)CC1 | -1.0 | · | -0.7 | -1.9 | -3.3 | -1.8
O=C(OCC(=O)c1ccc(Cl)s1)c1cnccn1 | 0.5 | 2.3 | 2.8 | -3.2 | 7.4 | -0.9
CCOc1ccc(S(=O)(=O)NCC2CCCO2)c2ccccc12 (configuration not stated) | 0.8 | -6.2 | -5.6 | 1.0 | 0.9 | -0.2
Cc1ccccc1CNC(=O)C(=O)NCCC1CCCCN1S(=O)(=O)c1ccccc1 (configuration not stated) | -4.2 | 8.7 | 2.9 | 1.1 | 2.1 | -0.7
